# The list shows a part of the results. The hit rate among all sequences tested is not known here.
# B1: FS-530 (peptide)
# chain: CAGHGRQERSAGNASASA
# B2: FS-1588 (peptide)
# chain: CAFAERQRRSAGNASASA
# B3: FS-163 (peptide)
# chain: CAGRHCVRRSAGNASASA
# B4: FS-1458 (peptide)
# chain: CAGTTRQRRSAGNASASA
# B5: FS-1322 (peptide)
# chain: CAFAERSGRGAGNASASA
# B6: HC742 (peptide)
# chain: CAGSSGGPLLAGNASASA
# B7: HC2422 (peptide)
# chain: CAEVPCHRPQAGNASASA
# B8: HC1995 (peptide)
# chain: CAHVCCSMSYAGNASASA
# B9: HC2576 (peptide)
# chain: CASTPCSAHGAGNASASA
# B10: HC630 (peptide)
# chain: CAIKLGALTGAGNASASA
# B11: HC1021 (peptide)
# chain: CAGMMLAEQFAGNASASA
# B12: FS-707 (peptide)
# chain: CARHRRQRRSAGNASASA
# B13: FS-1411 (peptide)
# chain: CASKRDHRRSAGNASASA
# B14: FS-90 (peptide)
# chain: CASCARHRRSAGNASASA
# B15: FS-1825 (peptide)
# chain: CARHRRLRGPAGNASASA
# B16: HC1754 (peptide)
# chain: CAMEECSQKLAGNASASA
# B17: FS-2496 (peptide)
# chain: CARMRRPPGGAGNASASA
# B18: FS-3001 (peptide)
# chain: CARMRRALVFAGNASASA
# B19: FS-2723 (peptide)
# chain: CARMRRDGWPAGNASASA
# B20: FS-2000 (peptide)
# chain: CARDGRDGTPAGNASASA
# B21: FS-2725 (peptide)
# chain: CARMRRRPGPAGNASASA
# B22: HC762 (peptide)
# chain: CATTMRSPVFAGNASASA
# B23: HC923 (peptide)
# chain: CACAWYELTPAGNASASA
# B24: FS-1704 (peptide)
# chain: CARFRRGLDNAGNASASA
# B25: HC2234 (peptide)
# chain: CAEVVTSTKVAGNASASA
# B26: FS-2837 (peptide)
# chain: CARTTRSVVHAGNASASA
# B27: FS-1695 (peptide)
# chain: CARELRNVGVAGNASASA
# B28: FS-1754 (peptide)
# chain: CARMVRSVKVAGNASASA
# B29: FS-2396 (peptide)
# chain: CARMTRSVDNAGNASASA
# B30: FS-1703 (peptide)
# chain: CARFRRGARSAGNASASA
# B31: HC1695 (peptide)
# chain: CAMHECSQHLAGNASASA
# B32: HC772 (peptide)
# chain: CAFQVAHLHAAGNASASA
# B33: HC2206 (peptide)
# chain: CAEVVTSMWVAGNASASA
# B34: HC1268 (peptide)
# chain: CACTANHDSPAGNASASA
# B35: HC1433 (peptide)
# chain: CADLLEDNVTAGNASASA
# B36: HC244 (peptide)
# chain: CAGNLPGCSFAGNASASA
# B37: FS-1761 (peptide)
# chain: CARPKRKGKCAGNASASA
# B38: FS-684 (peptide)
# chain: CALPFRSKRQAGNASASA
# B39: FS-1505 (peptide)
# chain: CAYSALHKRQAGNASASA
# B40: FS-2399 (peptide)
# chain: CARPKRSHHCAGNASASA
# B41: FS-1068 (peptide)
# chain: CARPKRSKRQAGNASASA
# B42: FS-1023 (peptide)
# chain: CALHKREKRQAGNASASA
# B43: HC1780 (peptide)
# chain: CAMEECSQHCAGNASASA
# Target: furin, P09958
# Sequence (P09958 whole entry): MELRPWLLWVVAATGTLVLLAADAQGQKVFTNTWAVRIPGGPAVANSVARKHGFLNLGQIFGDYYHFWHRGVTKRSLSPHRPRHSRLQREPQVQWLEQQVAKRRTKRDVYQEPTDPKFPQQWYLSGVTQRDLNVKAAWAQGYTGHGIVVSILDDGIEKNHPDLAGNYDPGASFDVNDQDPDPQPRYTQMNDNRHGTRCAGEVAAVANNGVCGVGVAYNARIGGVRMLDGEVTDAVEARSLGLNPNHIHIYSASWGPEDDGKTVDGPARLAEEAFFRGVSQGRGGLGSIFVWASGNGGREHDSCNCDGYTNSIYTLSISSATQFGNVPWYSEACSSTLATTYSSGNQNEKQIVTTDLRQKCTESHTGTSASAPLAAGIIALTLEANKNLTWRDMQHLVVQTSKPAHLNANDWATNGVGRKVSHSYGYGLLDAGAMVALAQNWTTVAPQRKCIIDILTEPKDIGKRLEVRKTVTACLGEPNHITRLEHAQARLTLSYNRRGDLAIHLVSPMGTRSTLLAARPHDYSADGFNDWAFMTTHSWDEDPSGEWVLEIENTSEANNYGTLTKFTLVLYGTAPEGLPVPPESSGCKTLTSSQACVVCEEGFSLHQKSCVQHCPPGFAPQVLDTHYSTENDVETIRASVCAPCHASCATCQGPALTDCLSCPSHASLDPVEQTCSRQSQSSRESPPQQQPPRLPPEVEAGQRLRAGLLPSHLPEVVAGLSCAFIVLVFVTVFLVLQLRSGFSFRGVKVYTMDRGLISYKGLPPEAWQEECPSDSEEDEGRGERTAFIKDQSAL
# Test: furin cleavage Z-score vs untreated control; higher = more cleavage, active = 3.5 or more, inactive = 1 or less, 8 variable residues between constant flanks
# Method in brief: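 Purified furin digested bead-held 8-mer peptide–cDNA fusions at 1:10 enzyme:substrate in 0.01 ml of 50 mM HEPES pH 7.5 with CaCl2 and NaCl for 7.5, 15 or 30 min. The cleavage Z-score compares sequencing counts of released DNA with furin-free reactions on a log scale, with lowess adjustment and median absolute deviation scaling.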
Sequence,furin cleavage Z-score (7.5 min),furin cleavage Z-score (15 min),furin cleavage Z-score (30 min)
B1,1.31,3.84 (active),3.39
B2,11.1 (active),11 (active),10.4 (active)
B3,3.46,4.86 (active),4.64 (active)
B4,9.35 (active),9.67 (active),7.94 (active)
B5,-0.454 (inactive),0.465 (inactive),0.178 (inactive)
B6,-1.42 (inactive),-0.944 (inactive),-0.396 (inactive)
B7,1.53,0.977 (inactive),-0.457 (inactive)
B8,-0.946 (inactive),-0.551 (inactive),-0.241 (inactive)
B9,-0.871 (inactive),0.825 (inactive),-0.885 (inactive)
B10,-0.745 (inactive),-0.643 (inactive),-1.94 (inactive)
B11,0.171 (inactive),0.335 (inactive),-0.461 (inactive)
B12,10.1 (active),10.5 (active),8.1 (active)
B13,1.79,-0.35 (inactive),0.449 (inactive)
B14,4.64 (active),3.79 (active),4.71 (active)
B15,-1.67 (inactive),-0.893 (inactive),-1.28 (inactive)
B16,1.17,0.659 (inactive),1.26
B17,-0.899 (inactive),-0.697 (inactive),-0.784 (inactive)
B18,4.84 (active),4.35 (active),6.45 (active)
B19,2.95,4.8 (active),5.65 (active)
B20,0.0974 (inactive),-0.249 (inactive),0.34 (inactive)
B21,0.305 (inactive),1.58,1.1
B22,-1.56 (inactive),-0.725 (inactive),-0.54 (inactive)

Sequence,furin cleavage Z-score (7.5 min),furin cleavage Z-score (15 min),furin cleavage Z-score (30 min)
B23,-0.0785 (inactive),0.676 (inactive),-1.48 (inactive)
B24,10.1 (active),8.75 (active),7.17 (active)
B25,0.581 (inactive),0.63 (inactive),-0.359 (inactive)
B26,-0.34 (inactive),0.171 (inactive),0.71 (inactive)
B27,-1.56 (inactive),0.756 (inactive),-0.781 (inactive)
B28,3.01,4.69 (active),6.85 (active)
B29,10.7 (active),10.3 (active),7.86 (active)
B30,10.1 (active),10.3 (active),8.23 (active)
B31,0.819 (inactive),2.72,1.59
B32,-0.105 (inactive),-0.994 (inactive),-1.62 (inactive)
B33,0.942 (inactive),-0.688 (inactive),-0.185 (inactive)
B34,-0.651 (inactive),-0.843 (inactive),-2.03 (inactive)
B35,0.275 (inactive),-2.11 (inactive),-1.66 (inactive)
B36,-0.0639 (inactive),0.93 (inactive),-0.123 (inactive)
B37,0.0893 (inactive),0.774 (inactive),1.28
B38,9.98 (active),10.9 (active),7.98 (active)
B39,1.15,-1.98 (inactive),1.13
B40,4.25 (active),6.93 (active),6.58 (active)
B41,12.3 (active),11.8 (active),9.11 (active)
B42,13.9 (active),12.1 (active),10.2 (active)
B43,1.81,-0.183 (inactive),1.82

# From the supplement of paper PMC3545927
